According to PubChem BioAssay AID485284 (NMMLSC, 2010):
Measured potencies and affinities stand elsewhere.

Experiment: loss of vesicle association with mouse CD8+ T cells – mouse 2C CD8+ T cells, flow cytometry, dose response (AID 485284);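 also: drosophila derived vesicles carrying Ld MHC with QL9 peptide plus B7-1 and ICAM-1; vesicle binding seen as anti-B7-1 PE fluorescence on CD8 gated cells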
Details: 2C mouse CD8+ T cell-exosome binding; at 45 µM (top of the series)

| Compound | binding remaining, % of control [%] |
| --- | --- |
| COc1ccc([C@H]2CC(=O)C=C(c3ccc4c5c(cccc35)CC4)C2)cc1 | 119 |
| CC(C)(C)OC(=O)NCc1ccc(CNC(=O)c2nc[nH]c2C(=O)NCc2ccccc2)cc1 | 109 |
| O=C1N=C(N2CCOCC2)S/C1=C\c1cccs1 | 99.5 |
| O=C(CN1C(=O)NC2(CCCCCC2)C1=O)N1CCN(c2ccc(F)cc2)CC1 | 110 |
| CSc1cccc(NC(=O)CCCn2c(=O)c3cccn3c3cccnc32)c1 | 87.5 |
| CN(CC(=O)Nc1cc(S(=O)(=O)N2CCCC2)ccc1Cl)Cc1ccc2c(c1)OCO2 | 63 |
| COc1ccc(CNC(=O)c2cccnc2SC)cc1OC | 132 |
| C=CCN(c1ccc(Br)cc1C(=O)OC)S(C)(=O)=O | 115 |
| CCOC(=O)c1cn(CC)c2cc(Cl)c([N+](=O)[O-])cc2c1=O | 128 |
| COc1ccc(NC(=O)[C@@H](NC(=O)c2ccccc2F)C(C)C)cc1S(=O)(=O)N1CCOCC1 | 84.7 |
| CCOc1ccc(C(=O)NNC(=O)CN2C(=O)C3CC=CCC3C2=O)cc1OC (centres undefined) | 194 |
| NC(=O)C1CCN(c2nc(-c3cc4ccccc4o3)cs2)CC1 | 44.2 |
| C=CCNC(=S)Nc1sc2c(c1C(N)=O)CCCC2 | 163 |
| CC1CCN(S(=O)(=O)Cc2ccccc2Cl)CC1 | 118 |
| CC(Sc1nc2ccccc2[nH]1)C(=O)NC1CCCCC1C (centres undefined) | 87.9 |
| CCOC(=O)C1CCCN(c2cc(=O)n(-c3ccccc3Cl)c(=O)[nH]2)C1 (centres undefined) | 87.9 |
| Cc1cc(=O)oc2c3c(cc(OCC(=O)NCc4ccncc4)c12)OC(C)(C)CC3 | 119 |

| Compound | binding remaining, % of control [%] |
| --- | --- |
| O=C(N/N=C/c1cccc(OCc2ccccc2)c1)c1ccc(Br)cc1 | 63.5 |
| CCC(C)S(=O)(=O)c1snnc1C (centres undefined) | 164 |
| CC(C)(C)NC(=O)COc1ccc(CNCc2ccccn2)cc1 | 120 |
| CCCCN1C(=O)NC(NC(=O)C2CC2)(C(F)(F)F)C1=O (centres undefined) | 136 |
| CN1CCN(C(=O)c2cc3ccccc3cc2O)CC1 | 178 |
| Cc1ccc(NC(=O)CN2C(=O)N/C(=C/c3ccc(C)s3)C2=O)cc1 | 46 |
| Cc1ccc(S(=O)(=O)N2CCN(S(=O)(=O)N(C)C)CC2)c(C)c1 | 32.6 |
| Cc1ccc(S(=O)(=O)N2CCN(C(=O)CNC(=O)c3ccc(Cl)cc3)CC2)cc1 | 219 |
| COc1ccc(NS(=O)(=O)c2cc(NC(=O)C3CC3)ccc2N2CCCCC2)cc1 | 49.3 |
| Cc1ccc2c(Cl)cc(Cl)c(OCC(=O)OCC(=O)Nc3ccc(C#N)cc3)c2n1 | 141 |
| O=C(NCCC1=CCCCC1)C(=O)NCC(c1ccco1)N1CCN(c2ccccc2F)CC1 (centres undefined) | 136 |
| O=C(Cc1ccc2c(c1)OCCO2)Nc1cccc(S(=O)(=O)N2CCOCC2)c1 | 135 |
| CCOc1ccc(CCNC(=O)CCS(=O)(=O)c2ccc(C)cc2)cc1OCC | 94 |
| Cc1c(Cl)cccc1NC(=O)c1cc(C2CC2)on1 | 86 |
| CC1CCC(NC(=O)CN2C(=O)NC3(CCCCCC3)C2=O)CC1 (centres undefined) | 101 |
| COc1ccc([C@H]2CC(=O)C=C(c3cc(F)ccc3OC)C2)cc1 | 109 |
| CC(C)C(C(=O)NC1=NCCS1)c1ccc(Cl)cc1 (centres undefined) | 31.2 |
